Laboratory results from PubChem BioAssay (EPA / NIEHS).
Calls of active or inactive are those of the source. Rule for the calls: active = hit-call score of the fitted dose curve at least 0.9, where 1 is the maximum; inactive = score below 0.9.

How the values were obtained:
Conditions in all cases: mRNA level, 48 h; actives raise or lower the signal
[1] = read-out: Insulin Like Growth Factor 1 (IGF1), IGF1 (gene 3479); assay: LTEA_HepaRG_IGF1: Life Technologies and Expression Analysis (LTEA) Assay for Insulin Like Growth Factor 1 (IGF1) using HepaRG (AID 2283506)
Procedure, shortened: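 Differentiated HepaRG cells in serum-free induction medium, exposed 48 h in duplicate to 8 half-log concentrations up to 100 uM in 0.5% DMSO. IGF1 mRNA by Fluidigm qRT-PCR, normalised to ACTB, GAPDH and POLR2A.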

[2] = read-out: Intercellular Adhesion Molecule 1 (ICAM1), ICAM1 (gene 3383); assay: LTEA_HepaRG_ICAM1: Life Technologies and Expression Analysis (LTEA) Assay for Intercellular Adhesion Molecule 1 (ICAM1) using HepaRG (AID 2283507)
Procedure, shortened: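 Gain or loss of transcript in HepaRG hepatic cells is quantified by qRT-PCR after 48 h chemical exposure (up to 100 uM, half-log steps), with DMSO as baseline.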

[3] = read-out: Interleukin 6 (IL6), IL6 (gene 3569); assay: LTEA_HepaRG_IL6: Life Technologies and Expression Analysis (LTEA) Assay for Interleukin 6 (IL6) using HepaRG (AID 2283509)
Procedure, shortened: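 HepaRG, ~100,000 cells/well, 48 h pre-culture; serum-free induction medium; cmpd 8-pt half-log from 100 uM, 0.5% DMSO, duplicate, 48 h. Lysis in RLT, TaqMan qRT-PCR; gain or loss vs DMSO.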

[4] = read-out: Interleukin 6 Receptor (IL6R), IL6R (gene 3570); assay: LTEA_HepaRG_IL6R: Life Technologies and Expression Analysis (LTEA) Assay for Interleukin 6 Receptor (IL6R) using HepaRG (AID 2283510)
Procedure, shortened: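 Differentiated HepaRG cells, plated 48 h, then exposed in duplicate for 48 h in serum-free induction medium to 8 half-log concentrations (top 100 uM, 0.5% DMSO). IL6R mRNA measured by TaqMan qRT-PCR, normalized to ACTB/GAPDH/POLR2A; bidirectional fit vs DMSO.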

[5] = read-out: Potassium channel subfamily K member 1 (KCNK1), KCNK1 (gene 3775); assay: LTEA_HepaRG_KCNK1: Life Technologies and Expression Analysis (LTEA) Assay for Potassium channel subfamily K member 1 (KCNK1) using HepaRG (AID 2283511)
Procedure, shortened: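 Gain or loss of KCNK1 mRNA is the read-out, quantified by qRT-PCR against three housekeeping genes after 48 h chemical treatment of human HepaRG liver cells. Concentrations ran from 100 uM downward in half-log steps, vehicle 0.5% DMSO.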

[6] = read-out: Keratin 19 (KRT19), KRT19 (gene 3880); assay: LTEA_HepaRG_KRT19: Life Technologies and Expression Analysis (LTEA) Assay for Keratin 19 (KRT19) using HepaRG (AID 2283512)
Procedure, shortened: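 Gene-expression endpoint in the human liver line HepaRG after 48 h exposure to up to 100 uM test chemical with 0.5% DMSO vehicle; KRT19 mRNA by qRT-PCR, analyzed bidirectionally versus DMSO.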

[7] = read-out: JUN Transcription Factor, JUN (gene 3725); assay: LTEA_HepaRG_JUN: Life Technologies and Expression Analysis (LTEA) Assay for JUN Transcription Factor using HepaRG (AID 2283513)
Procedure, shortened: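 HepaRG cells, 48 h post-plating, exposed 48 h in serum-free induction medium to 8-point half-log series (top 100 uM, 0.5% DMSO), duplicate; mRNA by qRT-PCR (TaqMan, Fluidigm), normalized to ACTB/GAPDH/POLR2A; bidirectional fit vs DMSO.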

[8] = read-out: Lipase C (LIPC), LIPC (gene 3990); assay: LTEA_HepaRG_LIPC: Life Technologies and Expression Analysis (LTEA) Assay for Lipase C (LIPC) using HepaRG (AID 2283514)
Procedure, shortened: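 Read-out is LIPC transcript level by TaqMan qRT-PCR, normalized to three housekeeping genes, after 48 h chemical treatment of human HepaRG liver cells. Curves span eight concentrations topping at 100 uM; activity in either direction scored relative to 0.5% DMSO.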

[9] = read-out: Lipoprotein lipase (LPL), LPL (gene 4023); assay: LTEA_HepaRG_LPL: Life Technologies and Expression Analysis (LTEA) Assay for Lipoprotein lipase (LPL) using HepaRG (AID 2283515)
Procedure, shortened: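 Read-out is LPL transcript level by qRT-PCR, normalized to three housekeeping genes and fitted bidirectionally against the DMSO control. Human HepaRG cells received chemicals for 48 h at up to 100 uM.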

[10] = read-out: MicroRNA 122 (MIR122), gene 406906; assay: LTEA_HepaRG_MIR122: Life Technologies and Expression Analysis (LTEA) Assay for MicroRNA 122 (MIR122) using HepaRG (AID 2283516); note: the transcript read is the microRNA miR-122
Procedure, shortened: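 Differentiated human HepaRG cells in serum-free induction medium exposed 48 h to 8 half-log concentrations from 100 uM in 0.5% DMSO, duplicate. MIR122 quantified by Fluidigm TaqMan qRT-PCR, normalised to ACTB, GAPDH, POLR2A; fold change fitted bidirectionally versus DMSO.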

MYC, MYC (gene 4609) = assay: LTEA_HepaRG_MYC: Life Technologies and Expression Analysis (LTEA) Assay for MYC using HepaRG (AID 2283518)
Procedure, shortened: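 Cells are thawed, plated and cultured 48 h, then treated for 48 h with test chemicals (eight half-log concentrations from 100 uM, 0.5% DMSO vehicle). RNA is isolated and MYC expression quantified by qRT-PCR against three housekeeping genes.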

[11] = read-out: matrix metalloproteinase-3 (MMP3), MMP3 (gene 4314); assay: LTEA_HepaRG_MMP3: Life Technologies and Expression Analysis (LTEA) Assay for matrix metalloproteinase-3 (MMP3) using HepaRG (AID 2283519)
Procedure, shortened: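 HepaRG, human; 48 h dosing, 8 conc. (max 100 uM, half-log), duplicate, 0.5% DMSO. Readout: MMP3 transcript by Fluidigm TaqMan qRT-PCR, ACTB/GAPDH/POLR2A-normalised. Gain or loss fitted vs DMSO.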

[12] = read-out: Paternally Expressed 10 (PEG10), PEG10 (gene 23089); assay: LTEA_HepaRG_PEG10: Life Technologies and Expression Analysis (LTEA) Assay for Paternally Expressed 10 (PEG10) using HepaRG (AID 2283520)
Procedure, shortened: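 Differentiated HepaRG cells exposed 48 h in serum-free induction medium to eight half-log concentrations topping at 100 uM, 0.5% DMSO, in duplicate. PEG10 mRNA quantified by TaqMan qRT-PCR, normalized to ACTB, GAPDH and POLR2A; bidirectional fit versus DMSO.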

[13] = read-out: Phosphatase and tensin (PTEN), PTEN (gene 5728); assay: LTEA_HepaRG_PTEN: Life Technologies and Expression Analysis (LTEA) Assay for Phosphatase and tensin (PTEN) using HepaRG (AID 2283523)
Procedure, shortened: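 Read-out is PTEN transcript level by multiplexed TaqMan qRT-PCR after 48 h chemical treatment of human HepaRG cultures in serum-free induction medium. Concentrations spanned 100 uM downward in half-log steps, 0.5% DMSO throughout; activity fitted in both directions against vehicle.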

[14] = read-out: solute carrier (SLC22A1), SLC22A1 (gene 6580); assay: LTEA_HepaRG_SLC22A1: Life Technologies and Expression Analysis (LTEA) Assay for solute carrier (SLC22A1) using HepaRG (AID 2283524)
Procedure, shortened: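 HepaRG (human liver line), 48 h dosing in serum-free induction medium; 8 conc., half-log down from 100 uM, 0.5% DMSO vehicle, duplicates. Endpoint: SLC22A1 mRNA, qRT-PCR, housekeeping-normalized; gain/loss fit vs DMSO.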

[15] = read-out: Pyruvate Dehydrogenase Kinase 4 (PDK4), PDK4 (gene 5166); assay: LTEA_HepaRG_PDK4: Life Technologies and Expression Analysis (LTEA) Assay for Pyruvate Dehydrogenase Kinase 4 (PDK4) using HepaRG (AID 2283525)
Procedure, shortened: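 In this multiplexed human HepaRG expression assay, cells are treated 48 h with test chemicals across an eight-point range starting at 100 uM. PDK4 mRNA changes, normalized to ACTB/GAPDH/POLR2A, are fitted in both directions relative to vehicle.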

[16] = read-out: Nuclear factor NF-kappa-B p105 subunit (Homo sapiens) (UniProt P19838); assay: LTEA_HepaRG_NFKB1: Life Technologies and Expression Analysis (LTEA) Assay for Nuclear Factor Kappa B Subunit 1 (NFKB1) using HepaRG (AID 2283521)
Procedure, shortened: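 HepaRG, 48 h exposure; 8-pt half-log series from 100 uM in 0.5% DMSO; duplicates. Readout: NFKB1 mRNA by qRT-PCR (Fluidigm arrays), housekeeping-normalized. Gain/loss fit vs DMSO baseline.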

[17] = read-out: Protein phosphatase 2A (PPP2R4), PTPA (gene 5524); assay: LTEA_HepaRG_PPP2R4: Life Technologies and Expression Analysis (LTEA) Assay for Protein phosphatase 2A (PPP2R4) using HepaRG (AID 2283522)
Procedure, shortened: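 Differentiated human HepaRG cells in serum-free induction medium were exposed 48 h to 8 concentrations (top 100 µM, half-log steps, duplicate) in 0.5% DMSO. PPP2R4 mRNA was measured by TaqMan qRT-PCR, normalised to ACTB, GAPDH and POLR2A, and fitted bidirectionally versus DMSO.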

[18] = read-out: matrix metalloproteinase-10 (MMP10), MMP10 (gene 4319); assay: LTEA_HepaRG_MMP10: Life Technologies and Expression Analysis (LTEA) Assay for matrix metalloproteinase-10 (MMP10) using HepaRG (AID 2283517)
Procedure, shortened: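 Gain or loss of MMP10 mRNA is fitted relative to the 0.5% DMSO vehicle. The human hepatic line HepaRG receives a 48-hour serum-free exposure, in duplicate, with a maximum concentration of 100 uM.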

Measured: AC50

Chain of Nuclear factor NF-kappa-B p105 subunit (Homo sapiens) (P19838 whole entry, looked up): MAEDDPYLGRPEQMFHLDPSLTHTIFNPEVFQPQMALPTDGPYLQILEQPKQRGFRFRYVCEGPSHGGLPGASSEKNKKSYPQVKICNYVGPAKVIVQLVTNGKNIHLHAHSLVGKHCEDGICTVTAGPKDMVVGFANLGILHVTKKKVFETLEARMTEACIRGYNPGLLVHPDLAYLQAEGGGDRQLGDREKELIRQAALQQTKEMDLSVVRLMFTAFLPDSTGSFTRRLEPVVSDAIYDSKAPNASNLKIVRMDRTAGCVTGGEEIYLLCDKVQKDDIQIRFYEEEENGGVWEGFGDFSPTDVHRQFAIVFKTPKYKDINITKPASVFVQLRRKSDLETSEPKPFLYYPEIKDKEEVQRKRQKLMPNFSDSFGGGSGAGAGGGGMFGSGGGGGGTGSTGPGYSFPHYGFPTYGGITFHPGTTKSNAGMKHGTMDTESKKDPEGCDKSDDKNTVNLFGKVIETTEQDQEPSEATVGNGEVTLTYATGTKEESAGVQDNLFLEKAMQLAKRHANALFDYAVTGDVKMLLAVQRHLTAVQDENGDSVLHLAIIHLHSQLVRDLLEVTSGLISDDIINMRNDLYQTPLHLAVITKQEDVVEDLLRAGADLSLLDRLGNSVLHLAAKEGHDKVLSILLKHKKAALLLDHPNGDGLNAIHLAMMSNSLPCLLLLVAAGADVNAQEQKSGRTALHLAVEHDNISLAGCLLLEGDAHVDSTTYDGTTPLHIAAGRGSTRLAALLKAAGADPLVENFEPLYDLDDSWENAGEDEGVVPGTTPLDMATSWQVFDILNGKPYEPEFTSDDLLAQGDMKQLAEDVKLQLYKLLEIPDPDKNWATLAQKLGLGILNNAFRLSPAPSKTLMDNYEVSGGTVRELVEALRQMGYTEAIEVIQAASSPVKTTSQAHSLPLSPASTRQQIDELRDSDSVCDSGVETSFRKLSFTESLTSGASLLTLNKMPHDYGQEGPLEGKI

CN(C)c1ccccc1
inactive: [1] | [2] | [3] | [4] | [5] | [6] | [7] | [8] | [9] | [10] | MYC, MYC (gene 4609) | [11] | [12] | [13] | [14] | [15]

CCCCCCCCOC(=O)c1ccc(C(=O)OCCCCCCCC)c(C(=O)OCCCCCCCC)c1
inactive: [1] | [2] | [3] | [4] | [5] | [6] | [7] | [8] | [9] | [10] | [11] | [12] | [16] | [17] | [13] | [14] | [15]

CS(=O)(=O)NC(=O)c1cc(Oc2ccc(C(F)(F)F)cc2Cl)ccc1[N+](=O)[O-]
active: [12] 31 µM | [15] 16 µM
inactive: [1] | [2] | [3] | [4] | [5] | [6] | [7] | [8] | [9] | [10] | MYC, MYC (gene 4609) | [11] | [13] | [14]

CN(C)C(=O)Nc1ccc(Cl)cc1
inactive: [1] | [2] | [3] | [4] | [5] | [6] | [7] | [8] | [9] | [10] | MYC, MYC (gene 4609) | [11] | [12] | [16] | [13] | [14] | [15]

CN(C)[C@@H]1C(=O)C(C(N)=O)=C(O)[C@@]2(O)C(=O)C3=C(O)c4c(O)cccc4[C@@](C)(O)[C@H]3C[C@@H]12
inactive: [1] | [2] | [3] | [4] | [5] | [6] | [8] | [9] | [10] | [18] | MYC, MYC (gene 4609) | [11] | [12] | [16] | [17] | [13] | [14] | [15]

Cc1cccc(N)c1N
active: [1] 50 µM | [6] 21.3 µM | [8] 58.7 µM | [9] 35.8 µM | [10] 50 µM | [12] 50 µM | [14] 47.4 µM
inactive: [2] | [3] | [4] | [5] | [7] | [11] | [16] | [13] | [15]

CNC(=O)Oc1cccc2c1OC(C)(C)C2
active: [15] 4.56 µM
inactive: [1] | [2] | [3] | [4] | [5] | [6] | [7] | [8] | [9] | [10] | [18] | [11] | [12] | [17] | [13] | [14]

CCCCC(CC)COC(=O)c1ccc(C(=O)OCC(CC)CCCC)c(C(=O)OCC(CC)CCCC)c1 (stereo not given)
inactive: [1] | [2] | [3] | [4] | [5] | [6] | [7] | [8] | [9] | [10] | [11] | [12] | [16] | [13] | [14] | [15]

Cc1ccc([N+](=O)[O-])cc1
active: [1] 17.8 µM | [12] 11.3 µM
inactive: [2] | [3] | [4] | [5] | [6] | [7] | [8] | [9] | [10] | [18] | [11] | [17] | [13] | [14] | [15]

CCCCCCCCCCCCCN1CC(C)OC(C)C1 (stereo not given)
inactive: [1] | [2] | [3] | [4] | [5] | [6] | [7] | [8] | [9] | [10] | [11] | [12] | [13] | [14] | [15]

Cc1ccc(N)c(N)c1
active: [6] 32.8 µM
inactive: [1] | [2] | [3] | [4] | [5] | [7] | [8] | [9] | [10] | MYC, MYC (gene 4609) | [11] | [12] | [16] | [13] | [14] | [15]

N#CC(Br)(Br)C(N)=O
inactive: [1] | [2] | [3] | [4] | [5] | [6] | [7] | [8] | [9] | [10] | MYC, MYC (gene 4609) | [11] | [12] | [16] | [17] | [13] | [14] | [15]
